{
  "source": "PubChem BioAssay (Tox21)",
  "note": "Results filed as inconclusive are left out. A number with no mark means an inactive call. The source made the active and inactive calls. Calls come from the whole dose curve; as a rule, active = well fitted cell-killing curve with a large enough effect in the repeat runs; inconclusive = weak or mixed curves, or effect the other way; inactive = no such curve, though single readings can be large or run the other way. % is set by controls: 0 for no effect and ±100 for the full control effect.",
  "data": [
    {"assay": "qHTS assay to identify small molecule antagonists of the glucocorticoid receptor (GR) signaling pathway - cell viability counter screen (AID 720693); note: nearly all actives have a fitted effect of over 55% in size", "conditions": "GR-bla HeLa viability, CellTiter-Glo luminescence, 18 h, with 5 nM dexamethasone present; series mostly up to 58.5 µM; viability change, negative = cytotoxic: at the top concentration", "source_text": "National Center for Advancing Translational Sciences [NCATS]\nNIH Chemical Genomics Center [NCGC]\nU.S. Environmental Protection Agency [EPA]\nNational Institutes of Environmental Health Sciences [NIEHS]\nNational Toxicology Program [NTP]\nU.S. Food and Drug Administration [FDA]\nThe Glucocorticoid receptor (GR) is one of the members of the nuclear receptor family of ligand-dependent transcription factors. GR plays a critical role in carbohydrate, protein and lipid metabolisms and programmed cell death. CellSensor GR-bla HeLa cell line (Invitrogen) contains a beta-lactamase reporter gene under the control of the glucocorticoid response element stably integrated into HeLa cells, a cervical cancer cell line that expresses glucocorticoid receptor. The activation of the reporter gene under culture conditions can be detected by fluorescence intensity. This cell line has been used to screen the Tox21 10K compound library and to identify the compounds that inhibit the GR signaling. The cytotoxicity of the Tox21 compound library against the GR-bla HeLa cell line was tested in parallel by measuring the cell viability using CellTiter-Glo assay in the same wells.\nTox21 Assay Protocol Summary:\nThe GR-bla HeLa cells were dispensed at 1500 cells/5 ul/well in 1536-well black wall/clear bottom plates using a Multidrop Combi (ThermoFisher Scientific, Waltham, MA) dispenser. After the assay plates were incubated at a 37 C/5% CO2 incubator for 4 hours, 23 nL of compounds dissolved in DMSO, positive controls or DMSO only was transferred to the assay plate by a pintool station (Kalypsys, San Diego, CA), followed by addition of 1 uL of dexamethasone (5 nM, final concentration in the well). The plates were incubated at 37 C for 18 hours. After 1 uL of LiveBLAzerTM B/G FRET substrate was added using a Flying Reagent Dispenser (Aurora Discovery, San Diego, CA), the plates were incubated at room temperature (RT) for 2 hours, and fluorescence intensity was measured by an Envision plate reader (PerkinElmer, Shelton, CT). After measurement of bla assay, 3 ul CellTiter-Glo (Promega, Madison, WI) was added to measure the cytotoxicity and the plates were then incubated at RT for 30 min. The luminescence was measured using a ViewLux (Perkin Elmer) plate reader.", "values": [
      {"compound": "CCCCCCCCCCCC", "viability change, negative = cytotoxic": "16.5%"},
      {"compound": "CN(C)CCCNCCCN(C)C", "viability change, negative = cytotoxic": "16.1%"},
      {"compound": "N=c1nc(N2CCCCC2)cc(N)n1O", "viability change, negative = cytotoxic": "-2.55%"},
      {"compound": "CN(C)CCCSc1ccccc1NC(=O)/C=C/c1ccccc1", "viability change, negative = cytotoxic": "1.89%"},
      {"compound": "COc1cc(C(=O)N2CCCCCCC2)cc(OC)c1OC", "viability change, negative = cytotoxic": "9.93%"},
      {"compound": "CO/N=C(/C(=O)N[C@@H]1C(=O)N2C(C(=O)OCOC(=O)C(C)(C)C)=C(C)CS[C@H]12)c1csc(N)n1", "viability change, negative = cytotoxic": "7.09%"},
      {"compound": "CO[Si](CCCOCC1CO1)(OC)OC", "note": "(stereo not given)", "outcome": "inactive"},
      {"compound": "COCCCOCCCOC", "viability change, negative = cytotoxic": "0.757%"},
      {"compound": "COc1ccc(CCN(C)CCCC(C#N)(c2cc(OC)c(OC)c(OC)c2)C(C)C)cc1OC", "note": "(stereo not given)", "viability change, negative = cytotoxic": "12.2%"},
      {"compound": "O=C1CCCC(=O)C1", "viability change, negative = cytotoxic": "0.0824%"},
      {"compound": "CCOC(=O)CC(C)=O", "viability change, negative = cytotoxic": "14.3% [at 78.9 µM]"},
      {"compound": "N#Cc1ccc(C2CCCc3cncn32)cc1", "note": "(stereo not given)", "viability change, negative = cytotoxic": "10.3% [at 27 µM]"},
      {"compound": "CC(C)=CCCC(C)CC(=O)O", "note": "(stereo not given)", "viability change, negative = cytotoxic": "5.88%"},
      {"compound": "NC(=O)c1cn(Cc2c(F)cccc2F)nn1", "viability change, negative = cytotoxic": "6.99%"},
      {"compound": "c1ccc([C@H]2CN3CCSC3=N2)cc1", "viability change, negative = cytotoxic": "-5.32%"},
      {"compound": "CC(C)(O)C#CC(C)(C)O", "viability change, negative = cytotoxic": "-0.0512% [at 78.9 µM]"},
      {"compound": "Nc1cc(=O)[nH]c(N)n1", "viability change, negative = cytotoxic": "6.12%"},
      {"compound": "CC(=O)N(CC(O)CO)c1c(I)c(C(=O)NCCO)c(I)c(C(=O)NCC(O)CO)c1I", "note": "(stereo not given)", "viability change, negative = cytotoxic": "1.53%"},
      {"compound": "CCCN(CCC)CCc1cccc2c1CC(=O)N2", "viability change, negative = cytotoxic": "1.61%"},
      {"compound": "COc1nc(N)nc2c1ncn2[C@@H]1O[C@H](CO)[C@@H](O)[C@@H]1O", "viability change, negative = cytotoxic": "0.862%"},
      {"compound": "CC(C)(C)c1ccc(O)c(O)c1", "viability change, negative = cytotoxic": "-26.1% [at 78.9 µM]"},
      {"compound": "C[C@H]1C[C@@H](O)CC(C)(C)C1", "viability change, negative = cytotoxic": "1.45%"},
      {"compound": "O=c1n(CCO)c(=O)n(CCO)c(=O)n1CCO", "outcome": "inactive"},
      {"compound": "C=C1CC[C@H]2C[C@@H]1C2(C)C", "viability change, negative = cytotoxic": "-1.04%"},
      {"compound": "COc1c(N2C[C@@H]3CCCN[C@@H]3C2)c(F)cc2c(=O)c(C(=O)O)cn(C3CC3)c12", "outcome": "inactive"},
      {"compound": "N[C@H](C(=O)O)c1ccc(O)cc1", "viability change, negative = cytotoxic": "4.31%"},
      {"compound": "CCOC(=O)C(=O)OCC", "viability change, negative = cytotoxic": "-0.599%"},
      {"compound": "O=C1CCCCCCCCCCCN1", "outcome": "inactive"},
      {"compound": "N[C@@H](C(=O)N[C@@H]1C(=O)N2C(C(=O)O)=C(Cl)CS[C@H]12)c1ccccc1", "viability change, negative = cytotoxic": "-12.4%"},
      {"compound": "CN(C(=O)c1c(O)c2ccccc2n(C)c1=O)c1ccccc1", "viability change, negative = cytotoxic": "4.87%"},
      {"compound": "CO[C@]12C[C@@H](COC(=O)c3cncc(Br)c3)CN(C)[C@@H]1Cc1cn(C)c3cccc2c13", "viability change, negative = cytotoxic": "2.46%"},
      {"compound": "NS(=O)(=O)c1cc2c(cc1Cl)NC(C1CC3C=CC1C3)NS2(=O)=O", "note": "(stereo not given)", "viability change, negative = cytotoxic": "-0.624%"},
      {"compound": "CC(C)(C)c1nnc(NS(=O)(=O)c2ccccc2)s1", "viability change, negative = cytotoxic": "7.71%"},
      {"compound": "C[C@H](NC(CCc1ccccc1)C(=O)O)C(=O)N1CCC[C@H]1C(=O)O", "note": "(stereo not given in full)", "viability change, negative = cytotoxic": "-0.521%"},
      {"compound": "CCCCOCCOCCOCc1cc2c(cc1CCC)OCO2", "outcome": "inactive"},
      {"compound": "OCCOc1ccc(OCCO)cc1", "viability change, negative = cytotoxic": "-2.7% [at 78.9 µM]"},
      {"compound": "FC(F)OC(Cl)C(F)(F)F", "note": "(stereo not given)", "outcome": "inactive"},
      {"compound": "O=C[C@H](O)[C@@H](O)[C@H](O)[C@H](O)CO", "outcome": "inactive"},
      {"compound": "COC(=O)c1c(Cl)c(Cl)c(C(=O)OC)c(Cl)c1Cl", "viability change, negative = cytotoxic": "11.6%"},
      {"compound": "COCCc1ccc(OCC(O)CNC(C)C)cc1", "note": "(stereo not given)", "outcome": "inactive"}
    ]}
  ]
}
